From PubChem BioAssay (NCI)
Where “and” joins values, the source holds several entries; their conditions need not be identical. Equal values may be shown once. Compounds without any hit were thinned out: in the full panel of roughly 83,000, 20% have a hit.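 Single-concentration screen, 48 h exposure, 96-well plates. Endpoint: percent growth. Below 10 = active.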 Unmarked numbers belong to inactive results. Calls of active or inactive are those of the source.

System: MDA-MB-468 breast
Assay: NCI-60 one-dose screen, 48 h (100 = growth as untreated, 0 = no growth, -100 = all killed)
Conditions: 10 µM unless noted

Question: How did the growth turn out when COc1ccc(OC)c(Nc2nc3nonc3nc2Nc2cccc(Br)c2)c1 was run?
Answer: Its growth is 0.0908% (active).

Question: For O=C(O)c1cn(C2CC2)c2cc(N3CCN(C(=O)Nc4nc(-c5ccccc5)cs4)CC3)c(F)cc2c1=O, which growth is on record?
Answer: Its growth is 27.1%.

Question: How did the growth turn out when C=CCn1c(SCC(=O)Nc2ccc(C(=O)/C=C/c3ccc(Cl)cc3)cc2)nnc1-c1c[nH]c2ccccc12 was run?
Answer: Its growth is 62.2%.

Question: Which growth does the source give for CCCCCCCCN(CCCCCCCC)CC(O)c1ccc(Cl)c(C)c1Cl (stereo not given) here?
Answer: Its growth is 105%.

Question: Cc1cnc(C=O)c2cccc([N+](=O)[O-])c12 was tested. Which growth did it give?
Answer: Its growth is 89.7%.

Question: How did the growth turn out when COc1ccc(-c2c(N)noc2-c2cc(OC)c3c(c2)OCCO3)cc1 was run?
Answer: Its growth is -1.87% (active).

Question: How did the growth turn out when Fc1ccc(Oc2ccc(Nc3ncnc4onc(-c5ccccc5)c34)cc2)cc1 was run?
Answer: Its growth is 101%.

Question: How did the growth turn out when O=C(NCCc1ccccc1)/C(=C\c1ccc(Cl)cc1Cl)NC(=O)c1ccccc1 was run?
Answer: The growth was 95.1%.

Question: With COC(=S)SCN(CSC(=S)OC)c1ccc(Cl)cc1 as the molecule, how does the growth read?
Answer: The growth was 95.1%.

Question: CC1=NC2=Nn3c(c4cnn(-c5ccccc5)c4n/c3=N\N)NN2C(c2ccccc2)=C1 was tested. Which growth did it give?
Answer: The growth was 73.9%.

Question: Which growth does the source give for O=[N+]([O-])c1ccc(/C=N\NC(=S)Nc2ccc(F)cc2)cc1 here?
Answer: The growth was 104% and 101%.

Question: For O=C(O)c1ccc(NCc2cn(-c3ccc(C(F)(F)F)cc3)nc2-c2ccc(C(=O)O)cc2)cc1, which growth is on record?
Answer: Its growth is 123%.

Question: How did the growth turn out when COc1ccc(Nc2cc(NC(=O)CNc3cc(OC)c(Cl)c(OC)c3Cl)ncn2)cc1 was run?
Answer: Its growth is 80.8%.

Question: For Cc1ccc(-c2ccc(/C=C(\C#N)c3nc(-c4ccco4)cs3)o2)cc1, which growth is on record?
Answer: Its growth is -45.8% (active).

Question: NS(=O)(=O)N(c1cc(C(F)(F)F)cc(C(F)(F)F)c1)C1CCN(Cc2ccc(F)cc2)CC1 was tested. Which growth did it give?
Answer: The growth was 52.9%.

Question: With CCNC(=O)Oc1ccc(/C(=C(/C)Cc2ccc(OC)cc2)c2ccc(OCCN3CCCCC3)cc2)cc1 as the molecule, how does the growth read?
Answer: The growth was 42.4%.

Question: How did the growth turn out when CN(C)CCCN1c2ccccc2Sc2ccc(C(F)(F)F)cc21 was run?
Answer: The growth was -76.9% (active).

Question: With O=C(CBr)CN1C(=O)c2ccccc2C1=O as the molecule, how does the growth read?
Answer: The growth was 103%.

Question: How did the growth turn out when C#CCOC(=O)C(N)CS (stereo not given) was run?
Answer: The growth was 97.3%.

Question: N#Cc1cnn(-c2nc3c(Cl)cccc3s2)c1N was tested. Which growth did it give?
Answer: Its growth is 85.3%.

Question: With Cn1nccc1Nc1nccc(-c2ccn([C@H](CO)c3ccc(Cl)c(F)c3)c(=O)c2)n1 as the molecule, how does the growth read?
Answer: The growth was 129%.

Question: With COc1ccc(/C=N/NC(=O)Cn2c(-c3ccc(S(C)(=O)=O)cc3)nc3cc(Cl)ccc32)cc1 as the molecule, how does the growth read?
Answer: Its growth is -18.5% (active).

Question: Which growth does the source give for CC(C)C1=NOC(=O)C1=Cc1cn(-c2ccccc2)nc1-c1cccc([N+](=O)[O-])c1 here?
Answer: The growth was 86.6%.

Question: Which growth does the source give for Cc1cccc[n+]1CCC[n+]1ccccc1C here?
Answer: Its growth is 103%.

Question: For CC(C)c1ccc(C(C)C(=O)N(CC2=C(C(C)c3ccccn3)c3ccccc3C2)C(C)C)cc1 (stereo not given), which growth is on record?
Answer: The growth was 24.9%.

Question: With O=C(Nc1ccccc1)Oc1c(Cl)c(Cl)c(Cl)c(Cl)c1Cl as the molecule, how does the growth read?
Answer: Its growth is 116% and 98.8%.

Question: O=C(Nc1ccc(N2CCCCC2)c(Cl)c1)c1ccc(Br)o1 was tested. Which growth did it give?
Answer: The growth was 89.7%.

Question: COc1ccc(OC)c(C2OC(c3ccc4ccccc4c3O)=NN2C(C)=O)c1 (stereo not given) was tested. Which growth did it give?
Answer: The growth was 53.9%.

Question: For O=C(Nc1ccc(OCc2nnc(-c3ccc(Cl)cc3)o2)c(F)c1)Nc1ccc(Cl)c(C(F)(F)F)c1, which growth is on record?
Answer: The growth was -24.8% (active).

Question: Which growth does the source give for Cc1ccc(N2CCN(C3=C(Cl)C(=O)c4ncccc4C3=O)CC2)cc1 here?
Answer: The growth was -63.9% (active).

Question: With COc1ccc(CCN2C(=O)/C(=C/c3ccc(C4Oc5ccccc5C5CC(c6cccc(OC)c6)=NN54)cc3)SC2=S)cc1 (stereo not given) as the molecule, how does the growth read?
Answer: Its growth is 107%.

Question: How did the growth turn out when CCc1ccccc1-n1c(-c2ccc(Cl)cc2)cc(-c2ccc(Cl)cc2)c(C#N)c1=O was run?
Answer: Its growth is 87.6%.

Question: For C=CCSSC1N=CNc2nc[nH]c21 (stereo not given), which growth is on record?
Answer: The growth was 5.55% (active).

Question: COc1ccc2nc3cc(Cl)ccc3c(NCCCNCCC(C)O)c2c1 (stereo not given) was tested. Which growth did it give?
Answer: The growth was -54% (active).

Question: For Cc1nccc2c3ccc(OCc4cn(-c5ccc(Cl)cc5)nn4)cc3n(CCCc3ccccc3)c12, which growth is on record?
Answer: Its growth is 10.6%.

Question: How did the growth turn out when O=C(Nc1cccnc1Nc1ccc(Cl)cc1)c1cn(Cc2cccc(Oc3ccccc3)c2)nn1 was run?
Answer: The growth was 63.3%.

Question: N#Cc1c(-c2ccc(C(F)(F)F)cc2)c(F)c(NCCC2CCC(O)C2)n2c1nc1ccccc12 (stereo not given) was tested. Which growth did it give?
Answer: Its growth is 64.2%.

Question: How did the growth turn out when CC(=O)c1cc2c(c(O)c1C)C(=O)C(=O)c1c(O)cccc1-2 was run?
Answer: Its growth is -58% (active).

Question: COc1ccc2[nH]c(C(=O)N3CCN(C(=O)OCc4ccc5c(Br)cc(Br)c(O)c5n4)CC3)cc2c1 was tested. Which growth did it give?
Answer: The growth was -80.5% (active).

Question: Which growth does the source give for COc1cc(NC2CCCCC2O)c2nc(-c3ccc(Cl)cc3)ccc2c1 (stereo not given) here?
Answer: The growth was 98.6% and 62.5%.
